These results are taken from PubChem BioAssay (EPA / NIEHS).

Each structure is given as a SMILES string. Active and inactive are the calls of the source. How the source made its calls: active means hit-call score of the fitted dose curve at least 0.9, where 1 is the maximum; inactive means score below 0.9.

Estrogen receptor (Homo sapiens), sequence (P03372 whole entry, looked up): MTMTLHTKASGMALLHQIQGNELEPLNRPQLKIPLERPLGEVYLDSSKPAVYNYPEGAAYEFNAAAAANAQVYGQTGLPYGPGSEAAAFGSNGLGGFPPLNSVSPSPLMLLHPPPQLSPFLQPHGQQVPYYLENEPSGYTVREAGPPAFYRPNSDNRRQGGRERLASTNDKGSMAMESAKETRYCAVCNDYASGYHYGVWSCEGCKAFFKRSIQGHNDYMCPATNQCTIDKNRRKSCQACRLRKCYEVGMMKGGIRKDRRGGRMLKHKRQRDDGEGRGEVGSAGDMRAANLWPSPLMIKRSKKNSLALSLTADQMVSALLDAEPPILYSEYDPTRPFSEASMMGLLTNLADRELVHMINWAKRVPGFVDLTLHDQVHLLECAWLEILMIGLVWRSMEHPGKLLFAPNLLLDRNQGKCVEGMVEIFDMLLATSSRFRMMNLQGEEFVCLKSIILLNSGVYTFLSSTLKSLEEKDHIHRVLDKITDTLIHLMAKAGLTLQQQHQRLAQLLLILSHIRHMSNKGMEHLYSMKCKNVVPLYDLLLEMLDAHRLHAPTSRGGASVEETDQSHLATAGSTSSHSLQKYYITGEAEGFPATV

The target in this assay is Estrogen receptor (Homo sapiens) (UniProt P03372). Kind of assay: CCTE_Deisenroth_AIME_384WELL_LUC_Shift: CCTE's 384-well Estrogen Receptor Transactivation Assay with AIME metabolic competence data shift (ERTA luciferase; difference in metabolism positive and negative), Deisenroth Lab (AID 2284041).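 Further: shift is response with S9 minus without S9 so positive means metabolism raised ER signal.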 The procedure:
CCTE_Deisenroth_AIME_384WELL (AIME metabolism assay) is a cell-based, single-readout assay that uses VM7Luc4E2, a human mammary gland/breast cell line, with measurements taken at 24 hour after chemical dosing in a 384-well plate.CCTE_Deisenroth_AIME_384WELL_LUC_Shift is one of two analysis components calculated from the CCTE_Deisenroth_AIME_384WELL assay. […] AIME is optimized to impart phase I hepatic metabolism using phenobarbital/beta-naphthoflavone induced hepatic S9 from male Sprague Dawley rats. Parent chemicals are incubated for 2 hours in the AIME assay prior to transfer to the VM7Luc ERTA assay plate. […] The metabolic curve shift response is defined as the pairwise difference between the positive (AEID 2488) and negative (AEID 2490) normalized response values at each concentration for a given chemical across replicate experiments. The pairwise differences form the basis for a concentration-response curve. Standard curve fit analysis identfiied chemicals where the calculated shift was greater than the shift-derived baseline cutoff. A positive hit designation in this endpoint indicates a significant shift trend in the positive direction for bioactivation.
The AIME procedure consists of a preparative "pre-stamping" step using a barium chloride/poly-L-lysine (PLL) solution followed by "stamping" the lid in alginate-hepatic S9 (metabolism positive) or alginate-water (metabolism negative) to form microspheres. Once stamping is completed, the AIME lids are placed in duplicate microplates (metabolism positive or negative) containing chemical solutions and incubated for two hours to facilitate metabolic reactions. The conditioned medium, containing parent chemical or metabolites, is then transferred to the cell-based VM7Luc Estrogen Receptor Transactivation Assay (ERTA) for 24 hours. A typical experimental design tests a 10-point concentration series (0.002 - 200 uM) for 8 compounds (96-well format)1 or 32 compounds (384-well format)2 in single technical replicate. AIME assay controls include trans-stilbene (bioactivated control) and ethylparaben (bioinactivated control). ERTA assay plate controls include 17-beta estradiol (positive control) and DMSO (solvent control). Experiments typically comprise a minimum of four experimental replicates (n=4).
For `CO[Si](OC)(OC)c1ccccc1`, the result was inactive. In the case of `CCOC(=O)CC`, the result was inactive. For `CCCCCc1ccc(Cl)cc1`, the result was inactive.

As for `CCCCCCCC[N+](C)(CCCCCCCC)CCCCCCCC`, the result was inactive. For the compound `CCCCC(CC)CCC(CC(C)C)OS(=O)(=O)O` (configuration not stated), the outcome was inactive. On the same count and under the same terms, with `CCN(CCC#N)c1ccc(N=Nc2c(Cl)cc([N+](=O)[O-])cc2Cl)cc1` the entry was “inactive”; with `CCCCCCCCCCOS(=O)(=O)O`, “inactive”; with `C=C1C2CCC(C2)C1(C)C` (configuration not stated), “inactive”. Take `O=C(C=Cc1ccccc1)OCc1ccccc1`: the AC50 is 22.9 µM (active). With `O=C(C(Cl)Cl)N1CCOC12CCCCC2`, the result was inactive. Still for that read-out and setting: with `c1ccc2c(c1)ccc1cc3c(ccc4ccccc43)cc12` the entry was “inactive”.

Turning to `O=C(c1ccccc1)C1CCC1`, the result was inactive. The same measure, in the same setting: then `Oc1ccc(Cl)cc1Cc1cc(Cl)ccc1O`, with “inactive”; and `CCCCC/C=C\CCC=O`, with “inactive”. For `CC=C1CC2C=CC1C2` (configuration not stated), the result was inactive.

`O=S(=O)(O)c1ccccc1C=Cc1ccc(-c2ccc(C=Cc3ccccc3S(=O)(=O)O)cc2)cc1`: the result was inactive.

With `O=C1CCCC1`, the result was inactive.

Consider `OC1CCCC1`, for which the outcome was inactive. As to `NC(CO)(CO)CO`, the outcome was inactive. For `Cc1ccc(C(C)c2ccc(C)c(C)c2)cc1C`, the concentration at half-maximal activity (AC50) was 0.000413 µM (active). As for `O=c1cc(-c2ccccc2)oc2ccccc12`, the outcome was inactive. Same read-out and setting: then `C=CC(=O)NC(C)(C)CS(=O)(=O)O`, with “inactive”; and `O=C1C(N(CO)C(=O)NCO)N(CO)C(=O)N1CO` (configuration not stated), with “inactive”. The same measure, in the same setting: with `O=S1(=O)OC(c2ccc(O)cc2)(c2ccc(O)cc2)c2ccccc21` the entry was “inactive”; with `CN(C)c1ccc(C(=N)c2ccc(N(C)C)cc2)cc1`, “inactive”.

Consider `CC(=O)OC(C)C`, for which the outcome was inactive. Still for that read-out and setting: then `CC1=NN(c2cc(S(=O)(=O)O)ccc2Cl)C(=O)C1N=Nc1ccccc1` (configuration not stated), with “inactive”.
